Test systems include NCI-H23 lung; NCI-H226 lung; HOP-62 NSCLC; NCI-H460 lung; HOP-92 NSCLC; NCI-H522 lung; A549/ATCC NSCLC; 786-0 renal; COLO 205 colon.
Common to all, as to assay: NCI-60 one-dose screen, 48 h (100 = growth as untreated, 0 = no growth, -100 = all killed)
Holding throughout (conditions): 10 µM

Each structure is given as a SMILES string. Compounds without any hit were thinned out: in the full panel of roughly 83,000, 20% have a hit.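 Interpretation: 100, growth as untreated; towards 0, rising growth inhibition; 0, no net growth; 0 to -100, cell death. Compounds scoring below 10 were considered active.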 Unmarked numbers belong to inactive results. Activity calls are given as the source filed them.

On to `COc1ccc(-c2cc(-c3ccc(Cl)cc3)nc(SCCCC(=O)NO)n2)cc1OC`, for which the growth with NCI-H23 lung was -8.91% (active); with NCI-H226 lung, -5.3% (active); in the experiment with HOP-62 NSCLC, 2.14% (active); in the experiment with NCI-H460 lung, -17.7% (active); in the experiment with HOP-92 NSCLC, -0.324% (active); in the experiment on NCI-H522 lung, -5.35% (active). The growth in the experiment on A549/ATCC NSCLC was 8.3% (active); in the experiment with 786-0 renal, 4.57% (active); in the experiment with COLO 205 colon it was 6.86% (active).

For the compound `COc1cc(-c2nn(-c3ccc(NC(=O)NCCNS(=O)(=O)c4ccc(F)cc4)cc3)cc2-c2ccncc2)ccc1Cl`, the growth in the experiment on NCI-H23 lung was 12.7%; in the experiment on NCI-H226 lung, 36.2%; in the experiment on HOP-62 NSCLC, 29.7%; in the experiment with NCI-H460 lung it was 0.926% (active); in the experiment with HOP-92 NSCLC it was -6.87% (active); with NCI-H522 lung, -10.4% (active). Moreover, the figures for the growth in the experiment with A549/ATCC NSCLC, with 786-0 renal and with COLO 205 colon were 15.7%, -8.2% (active) and -63.5% (active), respectively.

Regarding `COc1cc(NC(=O)Nc2cnc(Nc3ccc(N4CCOCC4)cc3)nc2Oc2cccc(OC)c2)cc(OC)c1`, the growth is 61.3% in the experiment on NCI-H23 lung; 7.06% (active) in the experiment on NCI-H226 lung; 32.1% in the experiment with HOP-62 NSCLC; 23.9% in the experiment on NCI-H460 lung; 4.67% (active) in the experiment with HOP-92 NSCLC; 27.5% in the experiment on NCI-H522 lung. Moreover, the growth in the experiment on A549/ATCC NSCLC was 23.4%; in the experiment on 786-0 renal, -25.6% (active); with COLO 205 colon, 46.2%.

For the compound `O=C(Nc1ccc(NS(=O)(=O)c2ccc(F)cc2)cc1)C12CC3CC(CC(C3)C1)C2`, the growth with NCI-H23 lung is 94.9%; with NCI-H226 lung it was 92%; in the experiment on HOP-62 NSCLC, 104%; in the experiment with NCI-H460 lung, 101%; with HOP-92 NSCLC, 106%; in the experiment with NCI-H522 lung it was 86.4%. The growth was 86.6% in the experiment with A549/ATCC NSCLC, 103% in the experiment with 786-0 renal and 101% with COLO 205 colon.

For `O=C(Nc1ccc(OCc2nnc(-c3ccc(Cl)cc3)o2)c(F)c1)Nc1ccc(Cl)c(C(F)(F)F)c1`, the growth in the experiment on NCI-H23 lung is -5.04% (active); in the experiment with NCI-H226 lung it was -4.39% (active); in the experiment on HOP-62 NSCLC, 16.6%; with NCI-H460 lung, 2.73% (active); with HOP-92 NSCLC, -19.3% (active); in the experiment with NCI-H522 lung it was -33.8% (active). Further, the figures for the growth in the experiment with A549/ATCC NSCLC, in the experiment with 786-0 renal and in the experiment with COLO 205 colon were 12.8%, 10.1% and -76.9% (active), respectively.

For `Cc1ccc(NCCN(C)CC(C)O)c2c(=O)c3ccc(Cl)cc3sc12` (stereo unspecified), the growth in the experiment on NCI-H23 lung is 65.7%; with NCI-H226 lung, 85.3%; in the experiment on HOP-62 NSCLC, 87.1%; in the experiment with NCI-H460 lung, 0.284% (active); in the experiment with HOP-92 NSCLC, 34.3%; with NCI-H522 lung, 57.4%. The growth with A549/ATCC NSCLC is 39.6%; in the experiment on 786-0 renal it was 47.3%; in the experiment on COLO 205 colon it was -78% (active).

On to `CC[C@@H](C(=O)[C@@H](C)[C@@H](O)[C@H](C)[C@@H]1O[C@@H]([C@@H](CC)C(=O)N(CC)CC)CC[C@@H]1C)C1O[C@]2(C=CC(=O)[C@]3(CC[C@@](C)([C@H]4CC[C@](O)(CC)[C@H](C)O4)O3)O2)[C@H](C)C[C@@H]1C` (stereo partly specified), for which the growth in the experiment on NCI-H23 lung is 20%; in the experiment with NCI-H226 lung it was 13.4%; in the experiment with HOP-62 NSCLC, 31.7%; with NCI-H460 lung it was 18.5%; in the experiment with HOP-92 NSCLC it was -17.2% (active); in the experiment on NCI-H522 lung it was 8.58% (active). The growth in the experiment on A549/ATCC NSCLC was 28.3%; with 786-0 renal, 34.6%; with COLO 205 colon it was 12.2%.

For `CCN(CC)CCOc1cccc2c1C(=O)c1cccc(OCCN(CC)CC)c1C2=O`, the growth in the experiment with NCI-H23 lung is 42.2%; with NCI-H226 lung it was 36.6%; in the experiment on HOP-62 NSCLC, 37%; with NCI-H460 lung, 13.9%; with HOP-92 NSCLC, 36.5%; in the experiment on NCI-H522 lung, 42.8%. Also, the results for the growth in the experiment on A549/ATCC NSCLC, in the experiment on 786-0 renal and in the experiment on COLO 205 colon were 17.5%, 38.6% and 6.57% (active), respectively.

Turning to `O=C1/C=C/[C@@H](O)[C@@H]2C[C@@H](O)C[C@H]2/C=C/CCC[C@H](C(F)(F)F)O1`, the growth with NCI-H23 lung is -30.8% (active); in the experiment on NCI-H226 lung, -46.7% (active); with HOP-62 NSCLC, 33%; with NCI-H460 lung, 59.2%; in the experiment on HOP-92 NSCLC, -2.27% (active); in the experiment on NCI-H522 lung, -27.6% (active). Also, the growth in the experiment on A549/ATCC NSCLC was 33.4%; in the experiment on 786-0 renal it was -11.6% (active); in the experiment on COLO 205 colon, -44.6% (active).

Turning to `COc1ccc(/C=C/c2nnc(/C=C/c3ccc(OC)c(OC)c3)o2)cc1OC`, the growth in the experiment on NCI-H23 lung was 25.4%; in the experiment with NCI-H226 lung, 63.5%; in the experiment with HOP-62 NSCLC it was 35.3%; in the experiment on NCI-H460 lung, 15.6%; in the experiment with HOP-92 NSCLC, 20.4%; with NCI-H522 lung, 9.91% (active). Moreover, the figures for the growth in the experiment with A549/ATCC NSCLC, in the experiment with 786-0 renal and in the experiment with COLO 205 colon were 32%, 12.8% and 22%, respectively.

For `COc1cc(-c2nn(-c3ccc(NC(=O)NCCCNC(=O)c4ccccc4)cc3)cc2-c2ccncc2)ccc1Cl`, the growth is 28.8% with NCI-H23 lung; 56.1% in the experiment with NCI-H226 lung; 41.5% in the experiment on HOP-62 NSCLC; 6.81% (active) in the experiment with NCI-H460 lung; -0.43% (active) with HOP-92 NSCLC; 3.7% (active) in the experiment with NCI-H522 lung. Moreover, the values for the growth in the experiment on A549/ATCC NSCLC, with 786-0 renal and in the experiment on COLO 205 colon were 26%, 14.8% and -43.4% (active), respectively.

Consider `COc1cc(/C=C2\CCCC3=C2NC(N)=NC3c2cc(OC)c(OC)c(OC)c2)cc(OC)c1OC` (stereo unspecified), for which the growth is 11.6% in the experiment on NCI-H23 lung; -61% (active) with NCI-H226 lung; 17.8% in the experiment on HOP-62 NSCLC; -42.6% (active) in the experiment on NCI-H460 lung; -1% (active) with HOP-92 NSCLC; -38% (active) in the experiment with NCI-H522 lung. The growth in the experiment with A549/ATCC NSCLC is -28.4% (active); in the experiment on 786-0 renal, -20.1% (active); in the experiment with COLO 205 colon it was -0.149% (active).

In the case of `CCCN(CCC)C(=O)[C@H](CC)[C@@H]1CC[C@@H](C)[C@@H]([C@H](C)[C@@H](O)[C@@H](C)C(=O)[C@H](CC)C2O[C@]3(C=C[C@@H](O)[C@]4(CC[C@@](C)([C@H]5CC[C@](O)(CC)[C@H](C)O5)O4)O3)[C@H](C)C[C@@H]2C)O1` (stereo partly specified), the growth in the experiment with NCI-H23 lung is -9.41% (active); in the experiment with NCI-H226 lung it was -2.4% (active); with HOP-62 NSCLC, 14.2%; in the experiment on NCI-H460 lung, 1.15% (active); with HOP-92 NSCLC, -21.1% (active); in the experiment with NCI-H522 lung it was -11.1% (active). Further, the growth with A549/ATCC NSCLC was 16.6%; with 786-0 renal it was 15.8%; in the experiment with COLO 205 colon, -64.2% (active).

For `CC(C)(C)OC(=O)N1CCc2c(sc3ncnc(N/N=C/c4cccc(Br)c4)c23)C1`, the growth in the experiment with NCI-H23 lung is 55.3%; in the experiment on NCI-H226 lung, 67.3%; with HOP-62 NSCLC, 45.1%; in the experiment with NCI-H460 lung, 20.9%; in the experiment on HOP-92 NSCLC, 75.6%; in the experiment on NCI-H522 lung it was 34.2%. Besides, the values for the growth with A549/ATCC NSCLC, with 786-0 renal and in the experiment with COLO 205 colon were 45.7%, 50.7% and 13.1%, respectively.

These data come from PubChem BioAssay (NCI).
